FLuc counter: qHTS profiling assay for firefly luciferase inhibitor/activator using purifed enzyme and Km concentrations of substrates (counterscreen for miR-21 project). Potency, µM (series often up to 57.5 µM), actives largely listed as inhibitors. actives 6.9% (n = 360,000). purified FLuc, Km substrates, luminescence inhibition; further: nearly all actives have a fitted effect of over 55% in size
Target sequence (P08659 whole entry, looked up): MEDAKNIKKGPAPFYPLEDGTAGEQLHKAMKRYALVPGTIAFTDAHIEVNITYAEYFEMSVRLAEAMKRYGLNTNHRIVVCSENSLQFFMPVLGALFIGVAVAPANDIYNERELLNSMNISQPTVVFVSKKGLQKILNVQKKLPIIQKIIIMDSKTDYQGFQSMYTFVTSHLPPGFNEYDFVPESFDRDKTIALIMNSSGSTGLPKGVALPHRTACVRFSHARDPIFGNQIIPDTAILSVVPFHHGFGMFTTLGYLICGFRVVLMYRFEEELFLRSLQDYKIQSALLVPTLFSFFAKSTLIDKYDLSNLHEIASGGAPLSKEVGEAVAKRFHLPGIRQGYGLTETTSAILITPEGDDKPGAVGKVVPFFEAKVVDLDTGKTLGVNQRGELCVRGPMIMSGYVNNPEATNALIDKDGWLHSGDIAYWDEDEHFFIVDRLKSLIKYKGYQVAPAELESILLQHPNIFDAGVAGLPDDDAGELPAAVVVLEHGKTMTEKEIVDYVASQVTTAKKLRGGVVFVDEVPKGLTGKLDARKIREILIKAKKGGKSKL
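Purified P. pyralis luciferase, 10 nM final, with Km-level 10 uM D-luciferin and 10 uM ATP in 50 mM Tris acetate pH 7.5, 10 mM Mg acetate, 0.01% Tween-20, 0.05% BSA; 6-point qHTS titration about 60 µM downward; luminescence read.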
Rab9 promoter act: qHTS Assay for Rab9 Promoter Activators | actives 2.8% (n = 320,000) | Huh7 Rab9 promoter-luciferase reporter, luminescence, 24 h | Potency, µM (highest dose often 9.22 µM), actives largely listed as activators | AID 485297, 2010; further: nearly all actives have a fitted effect of over 60% in size
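Huh7 cells stably carrying Rab9 promoter–luciferase reporter, plated 1500 cells/well, compound added after 2 h and incubated 24 h at 37 °C; luciferase luminescence then read after 10 min with detection reagent.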
SMN2 splice enh: qHTS Assay for Enhancers of SMN2 Splice Variant Expression. HEK293 SMN2-luciferase splicing reporter, luminescence, 30-36 h. Potency, µM (series often up to 46.1 µM), hits mostly activators. actives 2.8% (n = 210,000). AID 1458, 2008; further: nearly all actives have a fitted effect of over 55% in size
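qHTS luciferase splicing reporter: luminescence rises when SMN2 exon 7 is included in transfected HEK293 cells. Compound exposure lasted 30-36 h at 37C, with 4.5 mM final sodium butyrate as control, followed by a ONE-Glo read.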
NPC1 promoter act: qHTS Assay for NPC1 Promoter Activators; Huh7 NPC1 promoter luciferase reporter, 24 h; Potency, µM (highest dose often 9.22 µM), hits mostly activators; actives 2.4% (n = 320,000); further: nearly all actives have a fitted effect of over 60% in size
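Quantitative HTS used a cell-based reporter: Huh7 cells stably bearing the NPC1 promoter upstream of luciferase were treated with compounds for 24 h, and promoter activation was read as luminescence.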
ELG1 repair inh: qHTS screen for small molecules that inhibit ELG1-dependent DNA repair in human embryonic kidney (HEK293T) cells expressing luciferase-tagged ELG1; HEK293T ELG1-luciferase reporter, luminescence, 16 h; DNA damage induced by 5-fluorouridine; Potency, µM (highest dose often 46.1 µM), usual class: inhibitors; actives 2.3% (n = 330,000); AID 504467, 2011; further: nearly all actives have a fitted effect of over 55% in size
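HEK293T cells expressing luciferase-tagged ELG1 (2,000/well) received 5-Fluorouridine plus compound or DMSO for 16 hr at 37 °C. Luciferase was read by ONE-Glo luminescence after 30 min at room temperature.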
ELG1 genotoxic: qHTS screen for small molecules that induce genotoxicity in human embryonic kidney (HEK293T) cells expressing luciferase-tagged ELG1 | Potency, µM (titrated, usually from 46 µM), most hits filed as activators | HEK293T ELG1-luciferase reporter, luminescence, 16 h | actives 1.3% (n = 330,000); further: nearly all actives have a fitted effect of over 60% in size
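Quantitative HTS format in 1536-well plates. HEK293T ELG1-luciferase reporter cells receive test compound and are incubated 16 hr at 37 °C, 5% CO2; ONE-Glo added, 30 min room temperature, then luminescence read.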
Large screens that a line does not name were inactive. This is a sample that favours compounds with a hit; in the whole collection about 9.2% have one here. The call rests on the fitted dose curve; in most records, active means well fitted curve in the direction sought with a large enough effect; inconclusive means small, poorly fitted or top-dose-only effect, or another doubt; inactive means no such curve, though single readings can be large; an effect the other way counts as inactive or inconclusive.

COCCn1c(C)cc(C(=O)CN2CCCCC2)c1C	none
COc1ccc(-n2cccc2/C=C/[N+](=O)[O-])cc1	ELG1 repair inh 23µM
Cc1cccc(-n2ncc3c(NCc4cccnc4)ncnc32)c1	FLuc counter 8.5µM, Rab9 promoter act 2.5µM, NPC1 promoter act 4µM, ELG1 repair inh inconclusive, ELG1 genotoxic inconclusive (no result: SMN2 splice enh)
Cc1occc1C(=O)O/N=C(\N)c1ccccc1	FLuc counter 1.9µM, Rab9 promoter act 0.447µM, NPC1 promoter act 0.447µM, ELG1 repair inh inconclusive, ELG1 genotoxic inconclusive (no result: SMN2 splice enh)
CCOC(=O)CSc1nc(-c2ccc(OC)cc2)ns1	FLuc counter 23.9µM, ELG1 repair inh inconclusive
CCOc1ccccc1NC(=O)CCc1c(C)nn(-c2ccc(N3CCOCC3)nn2)c1C	none (no result: Rab9 promoter act, SMN2 splice enh, NPC1 promoter act, ELG1 repair inh, ELG1 genotoxic)
CC(C)C(=O)Nc1ccc(C(=O)Nc2ccc(Br)cc2F)cc1	ELG1 repair inh inconclusive
CC(C)c1ccc(NC(=O)CSc2ncccc2C(=O)Oc2cccc([N+](=O)[O-])c2)cc1	FLuc counter inconclusive, Rab9 promoter act 4.5µM, SMN2 splice enh 10µM, NPC1 promoter act 4µM, ELG1 repair inh inconclusive, ELG1 genotoxic 16µM
COCc1cc(=O)[nH]c(Cc2c(Cl)cccc2Cl)n1	none (no result: SMN2 splice enh)
Cc1cccc(-n2cc(CN3CCCN(C=O)CC3)c(-c3cccc(F)c3)n2)c1	FLuc counter 13µM (no result: SMN2 splice enh)
Cn1cnnc1SCC(=O)Nc1ccc(OCc2ccccc2)cc1	FLuc counter 15.1µM, Rab9 promoter act inconclusive, SMN2 splice enh inconclusive, ELG1 repair inh inconclusive
CNC(=O)c1cc(C(=O)c2ccc(C(F)(F)F)cc2)c[nH]1	FLuc counter inconclusive, ELG1 repair inh inconclusive, ELG1 genotoxic inconclusive (no result: SMN2 splice enh)
Cc1ccc(NC2=C(N3CCOCC3)C(=O)c3ccccc3C2=O)cc1	FLuc counter 9.53µM, ELG1 repair inh inconclusive, ELG1 genotoxic 6.51µM
Cc1ccnc(SC2CC(=O)N(c3ccc(F)cc3)C2=O)n1 (centres undefined)	none (no result: SMN2 splice enh)
CCNC(=O)c1ccc(CSc2nc3ccccc3s2)cc1	FLuc counter 5.4µM (no result: SMN2 splice enh)
CCc1ccc(/C=C/C(=O)c2c(C)cc(C)[nH]c2=O)cc1	FLuc counter inconclusive, ELG1 repair inh 21µM
Cc1c(C(=O)Nc2cccc(Cl)c2)oc2ccc(S(=O)(=O)N(C)C3CCCCC3)cc12	none (no result: Rab9 promoter act, SMN2 splice enh, NPC1 promoter act, ELG1 repair inh, ELG1 genotoxic)
O=S(=O)(Nc1cccc(S(=O)(=O)N2CCCC2)c1)c1cccc(Br)c1	none (no result: SMN2 splice enh)
CC(C)(C)NC(=O)C(c1ccncc1)N(C(=O)C1CSC(=O)C1)c1ccccc1 (centres undefined)	none (no result: SMN2 splice enh)
CN(C1CCCCC1)S(=O)(=O)c1ccc(S(=O)(=O)N2CCN(C(=O)c3ccccc3F)CC2)cc1	ELG1 repair inh 18µM
CCOc1ccc(NC(=O)Cn2nnc(C(=O)OC)c2C(=O)OC)cc1	none (no result: Rab9 promoter act, NPC1 promoter act, ELG1 repair inh, ELG1 genotoxic)
Cc1c(C(=O)NNC(=O)c2csc(N3CCOCC3)n2)oc2ccccc12	FLuc counter 27µM (no result: SMN2 splice enh)
COc1ccc(CN(CC(O)COCc2ccccc2)S(=O)(=O)c2ccccc2Br)cc1OC (centres undefined)	ELG1 repair inh inconclusive (no result: FLuc counter, Rab9 promoter act, SMN2 splice enh, NPC1 promoter act)
CCc1ccc(/C=N/NC(=O)c2nnn(-c3nonc3N)c2C(C)C)cc1	FLuc counter 2.4µM (no result: SMN2 splice enh)
Cc1nn(C)cc1CNC(=O)Nc1cccc(Cl)c1	FLuc counter inconclusive, Rab9 promoter act 3.5µM, SMN2 splice enh inconclusive, NPC1 promoter act inconclusive, ELG1 repair inh inconclusive
O=C(CSc1nc2nn(-c3ccccc3)c(=O)c-2c2n1CCCCC2)NCCCc1ccccc1	none
Cc1ccc2nc(-c3ccc(NC(=O)CNC4CC4)cc3)sc2c1	FLuc counter 2.69µM, Rab9 promoter act 0.282µM, SMN2 splice enh 2.24µM, NPC1 promoter act 0.631µM, ELG1 repair inh inconclusive, ELG1 genotoxic inconclusive
O=C(O)CCCC(=O)Nc1cccc(-c2nc3ccccc3[nH]2)c1	FLuc counter 12µM
Cc1nc2ccc(-c3nc4cc(N)ccc4o3)cc2[nH]1	FLuc counter 1.9µM, Rab9 promoter act 0.398µM, SMN2 splice enh 2.82µM, NPC1 promoter act 0.398µM, ELG1 repair inh inconclusive, ELG1 genotoxic inconclusive
O=C(NC1(C(F)(F)F)C(=O)Nc2c1c(=O)[nH]c(=O)n2-c1ccccc1)c1ccccc1Cl (centres undefined)	none (no result: Rab9 promoter act, SMN2 splice enh, NPC1 promoter act, ELG1 repair inh, ELG1 genotoxic)
Cc1cc(C(=O)Nc2ccccc2C(=O)O)oc1C	FLuc counter 19µM, ELG1 repair inh inconclusive (no result: SMN2 splice enh)
c1csc(-c2nc(CN3CCSCC3)cs2)c1	FLuc counter 2.39µM, Rab9 promoter act 0.398µM, NPC1 promoter act inconclusive, ELG1 repair inh inconclusive, ELG1 genotoxic 2.59µM (no result: SMN2 splice enh)
Cc1cc(C)n(CCN(C)Cc2nc(Cc3ccccc3F)no2)n1	FLuc counter 4.78µM, Rab9 promoter act inconclusive, NPC1 promoter act inconclusive, ELG1 repair inh inconclusive, ELG1 genotoxic inconclusive (no result: SMN2 splice enh)
CC(C)N(CCO)Cc1nc(C(c2ccccc2)c2ccccc2)no1	ELG1 repair inh inconclusive (no result: SMN2 splice enh)
S=c1nc(-c2ccccc2)oc2c1CCCC2	FLuc counter 13.5µM, Rab9 promoter act inconclusive, NPC1 promoter act inconclusive, ELG1 repair inh inconclusive
CCCCCC(=O)NC(=S)Nc1ccc(N2CCCCC2)c(Cl)c1	none (no result: SMN2 splice enh)
O=C(N/N=C/C=N/NC(=O)c1ccco1)c1ccco1	none (no result: SMN2 splice enh)
CCN(CC)S(=O)(=O)c1ccc(N2CCOCC2)c(NC(=O)c2ccc3ccccc3c2)c1	ELG1 repair inh 15µM
O=C(NCc1ccc(F)cc1)c1noc2c1CCCCC2	ELG1 repair inh inconclusive
